Experimental data reported in PubChem BioAssay AID623992 (NMMLSC, 2012).
Potency and affinity values are given separately. Activity calls are given as the source filed them.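 How the source made its calls: active means compounds whose fitted half-maximal effective concentration for blocking dye efflux is below 100 µM; inactive means the rest.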

molecular target: Benomyl/methotrexate resistance protein (Candida albicans) (UniProt P28873); experiment: CaMdr1 efflux pump inhibitor potency, dose response, singleplex, Cherry Pick2 set (AID 623992); settings: S. cerevisiae AD/CaMDR1, Nile Red efflux, flow cytometry; series mostly up to 100 µM
Sequence (P28873 whole entry, looked up): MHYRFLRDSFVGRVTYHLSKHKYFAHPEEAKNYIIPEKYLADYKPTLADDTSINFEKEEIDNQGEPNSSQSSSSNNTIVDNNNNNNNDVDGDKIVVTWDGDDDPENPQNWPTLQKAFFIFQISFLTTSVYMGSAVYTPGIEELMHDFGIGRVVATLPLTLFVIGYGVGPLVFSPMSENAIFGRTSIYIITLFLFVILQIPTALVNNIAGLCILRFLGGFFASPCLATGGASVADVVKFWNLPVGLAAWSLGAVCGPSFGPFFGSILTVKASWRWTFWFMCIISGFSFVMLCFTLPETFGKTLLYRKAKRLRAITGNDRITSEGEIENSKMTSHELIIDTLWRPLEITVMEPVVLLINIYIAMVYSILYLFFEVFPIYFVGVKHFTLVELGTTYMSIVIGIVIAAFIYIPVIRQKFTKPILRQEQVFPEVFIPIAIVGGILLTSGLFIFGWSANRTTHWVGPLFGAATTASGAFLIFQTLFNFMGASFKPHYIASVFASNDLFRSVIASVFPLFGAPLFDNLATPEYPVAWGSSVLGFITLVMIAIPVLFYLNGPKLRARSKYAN

outcome, inactive:
O=C(C1CCCN(c2ncnc3c2nc2n3CCCCC2)C1)N1CCN(c2ccccc2)CC1 (stereo unspecified)
NS(=O)(=O)c1ccc(N2N=C(c3ccccc3)CC2c2cccc(Br)c2)cc1 (stereo unspecified)
OCCN1CCN(CC/C=C2/c3ccccc3Sc3ccc(C(F)(F)F)cc32)CC1
CCc1ccc(C2=NN(c3ccc(S(N)(=O)=O)cc3)C(c3ccc(F)cc3)C2)cc1 (stereo unspecified)
COc1ccc(-c2c[n+](CC(=O)N3c4ccccc4Sc4ccccc43)c3n2CCC3)cc1
CCOc1cccc2sc(NC(=O)c3ccc(Br)s3)nc12
CN1Cc2cc(C(=O)c3ccccc3O)cnc2NC1=O
O=C(CSc1nnc(Cc2cccs2)n1Cc1ccco1)Nc1cccc(Cl)c1
Cc1ccc2c(c1)[C@H]1[C@H](CO2)[C@H](c2ccccc2)[C@]2(C)C(=O)Nc3cc(F)c(F)cc3C(=O)N12
NS(=O)(=O)c1ccc(N2N=C(c3ccc(Br)cc3)CC2c2ccc(F)cc2)cc1 (stereo unspecified)
COc1ccc([C@H]2CC(=O)C=C(c3ccnc4ccc(Cl)cc34)C2)cc1
COc1ccc(C2CC(c3cccc(OC)c3)=NN2c2ccc(S(N)(=O)=O)cc2)cc1 (stereo unspecified)
O=C1C(Cc2ccccc2)Nc2ncnc(N3CCN(c4ccccc4)CC3)c2N1Cc1ccccc1 (stereo unspecified)
O=C(NCCc1ccc(Cl)cc1)C1CCC(CNc2nc(=S)[nH]c3ccccc23)CC1 (stereo unspecified)
CCCCN1Cc2cc(C(=O)c3cc(F)ccc3O)cnc2NC1=O
COc1cc(OC)c2ccc(=O)oc2c1C(CCN1CCCC1)c1ccc(N(C)C)cc1 (stereo unspecified)
CCO[C@@H]1OC(C(=O)Nc2ccccc2)=C[C@H](c2ccccc2)[C@H]1CCCO
COc1cccc(N2CCN(C(=O)C3CCCN(c4ncnc5c4nc4n5CCCCC4)C3)CC2)c1 (stereo unspecified)
CC(C)C(=O)N1CCC2(CC1)Oc1ccc(F)cc1C(=O)C21CC(c2ccccc2)=NO1 (stereo unspecified)
COc1ccc2sc(-c3ccccc3OC)c(-c3ccc(OCCN(C)C)cc3)c2c1
CCC(=O)N1CCN(c2ccc(Cl)cc2NC(=O)c2ccc3c(c2)OCCO3)CC1
O=C(c1ccoc1)N1CCC2(CC1)Oc1ccc(F)cc1C(=O)C21CC(c2ccccc2)=NO1 (stereo unspecified)
O=C(NCCC1=CCCCC1)C1CCC(CNc2nc(=S)[nH]c3ccccc23)CC1 (stereo unspecified)
COc1cc(OC)c2ccc(=O)oc2c1C(CCN1CCCC(C)C1)c1ccc(N(C)C)cc1 (stereo unspecified)
O=C(c1ccoc1)N1CCC2(CC1)Oc1ccc(F)cc1C(=O)C21CC(c2ccc(Cl)cc2)=NO1 (stereo unspecified)
CCCCCc1cc(=O)oc2c(C(CCN3CCCC(C)C3)c3ccc(N(C)C)cc3)c(OC)cc(OC)c12 (stereo unspecified)
COc1ccc(C2CC(c3ccccc3C(F)(F)F)=NN2c2ccc(S(N)(=O)=O)cc2)cc1 (stereo unspecified)
COc1ccc(N2CCN(C(=O)C3CCCN(c4ncnc5c4nc4n5CCCCC4)C3)CC2)cc1 (stereo unspecified)
CCCCN1Cc2cc(C(=O)c3cc(OC)ccc3O)cnc2NC1=O
Cc1ccc(CN2C(=O)C(CC(C)C)Nc3ncnc(N4CCN(c5ccccc5)CC4)c32)cc1 (stereo unspecified)
COc1ccc2nc(NC(=O)c3cccs3)sc2c1
